Screen size: about 16,000 compounds; about 5,800 (36%) were called active. Roughly 23% stayed inconclusive and do not appear here. This is one part of the list. Some structures have more than one record in an assay (separate samples or runs), and their calls can disagree. Unmarked numbers belong to inactive results. Calls come from the whole dose curve; as a rule, active = well fitted curve in the direction sought with a large enough effect; inconclusive = small, poorly fitted or top-dose-only effect, or effect the other way; inactive = no such curve, though single readings can be large or run the other way.
% is set by controls: 0 for no effect and ±100 for the full control effect.

Chain of Cytochrome P450 2C19 (Homo sapiens) (P33261 whole entry, looked up): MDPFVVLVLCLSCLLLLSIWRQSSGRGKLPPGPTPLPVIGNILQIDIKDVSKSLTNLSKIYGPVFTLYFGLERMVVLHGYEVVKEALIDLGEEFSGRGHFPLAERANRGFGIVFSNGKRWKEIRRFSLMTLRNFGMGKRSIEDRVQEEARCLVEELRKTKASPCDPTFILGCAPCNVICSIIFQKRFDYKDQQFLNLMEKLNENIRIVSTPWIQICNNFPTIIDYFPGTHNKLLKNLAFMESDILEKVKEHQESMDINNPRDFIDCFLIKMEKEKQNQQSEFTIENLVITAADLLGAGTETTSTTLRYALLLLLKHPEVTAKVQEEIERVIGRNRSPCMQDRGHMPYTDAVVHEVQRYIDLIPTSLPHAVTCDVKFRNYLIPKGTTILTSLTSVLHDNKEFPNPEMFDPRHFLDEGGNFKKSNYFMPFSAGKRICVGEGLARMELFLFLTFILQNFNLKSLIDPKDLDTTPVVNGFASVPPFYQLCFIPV

The assay concerns the target Cytochrome P450 2C19 (Homo sapiens) (UniProt P33261). The assay is described as follows: Cytochrome panel assay with activity outcomes. The following applies: recombinant CYP, pro-luciferin dealkylation, luminescence, p450-cyp2c19; series mostly up to 57.1 µM; activity, negative = inhibition: at the top concentration.
In the case of `O=C1CC[C@](CCc2nc3ccccc3[nH]2)(c2ccccc2)C(=O)N1`, the activity, negative = inhibition is -21.5% [at 11.4 µM]. The term AC50 denotes the concentration giving half of the maximal activity seen. Take `O=C(Nc1cnn(Cc2ccc(Cl)cc2Cl)c1)c1cc(-c2cccs2)on1`: the AC50 is 4.47 µM (active). Turning to `CCOC(=O)C(/C(N)=N/C(=O)Nc1ccccc1)=C(\C)O`, the AC50 was 17.8 µM (active). In the case of `Cc1nc(NC(=O)c2ccccc2)sc1-c1csc(Nc2cccc(F)c2)n1`, the AC50 was 0.562 µM (active). On the same count and under the same terms, for `CC(=O)C1=C(NC(=O)c2ccc(F)cc2)CC2C1C2(C)C` (centres undefined) the value was 3.16 µM (active). For `COc1ccc(CC(=O)NCc2ccccn2)cc1OC`, the AC50 was 28.2 µM (active). Still for that read-out and setting: for `CN(Cc1ccco1)C(=O)C1CCC(=O)N1Cc1ccc(F)cc1` (centres undefined) the value was 17.8 µM (active); for `Nc1cc(Cl)ccc1Oc1ccc(Cl)cc1`, 0.562 µM (active).

Consider `CC(=NCC(=O)O)c1ccccc1`, for which the activity, negative = inhibition is 0.942% [at 11.4 µM]. Still for that read-out and setting: under `COC(=O)N1CCC2(CC1)CCN(c1ccncc1)CC2` stands 40%.

In the case of `CCOC(=O)c1ccc(Nc2nc(C(=O)OCC)nc3ccccc23)cc1`, the AC50 was 1.41 µM (active).

`O=C(O)CCCSc1nc2ccccc2s1`: the activity, negative = inhibition was 20.2% [at 11.4 µM]. For `COc1ccc(C2C(C#N)=C(N)N(Nc3ccccc3)C3=C2C(=O)CC(C)(C)C3)cc1C` (centres undefined), the AC50 was 2.24 µM (active). For the molecule `O=C(c1ccc(C(F)(F)F)cc1)c1c[nH]c(C(=O)NCCCn2ccnc2)c1`, the AC50 is 0.631 µM (active). For `O=C(O)CC(O)C(=O)O` (centres undefined), the “activity, negative = inhibition” value was 16.8%. Turning to `CCCc1cc2c(n1CCc1ccc(Cl)cc1)C(C)C1CN(C(=O)c3ccccc3)C(C)(C(=O)OC)C21` (centres undefined), the AC50 is 6.31 µM (active). Consider `Cc1c(-n2cc(C(=O)c3cc(Cl)ccc3O)cc(C#N)c2=O)c(=O)n(-c2ccccc2)n1C`, for which the “activity, negative = inhibition” value is -27.3%. For `O=C(O)[C@@H](O)[C@@H](O)[C@H](O)[C@H](O)CO`, the “activity, negative = inhibition” value is 2.53% [at 11.4 µM]. On the same count and under the same terms, under `CC(=O)OCC(=O)[C@]12OC(C)(C)O[C@@H]1C[C@H]1[C@H]3CC=C4C[C@@H](O)CC[C@]4(C)[C@H]3CC[C@]12C` stands 4.13% [at 11.4 µM]. Take `Cc1noc(N)c1C(=O)Nc1ccc(F)cc1`: the “activity, negative = inhibition” value is -25.6%. On the same count and under the same terms, for `COc1ccc(-c2nc3cnc(N4CCN(C)CC4)nc3n(C)c2=O)cc1` the value was -40.9%. Consider `Nc1nc(-c2cccc([N+](=O)[O-])c2)cc(-c2cc(-c3cccc([N+](=O)[O-])c3)nc(N)n2)n1`, for which the “activity, negative = inhibition” value was 14.8% [at 11.4 µM]. Turning to `Cn1cccc1C(=O)C(=O)Nc1cccc(Cl)c1Cl`, the AC50 is 3.16 µM (active). Take `O=C(NCc1ccco1)c1cc(C(=O)C2CC2)c[nH]1`: the AC50 was 25.1 µM (active). As for `O=C(NCC1COc2ccccc2O1)C1CCN(S(=O)(=O)c2cccc3nsnc23)CC1` (centres undefined), the AC50 was 14.1 µM (active). Still for that read-out and setting: under `c1ccc(-c2nnc(SCCC3OCCCO3)o2)cc1` stands 5.01 µM (active). For the molecule `O=C1c2ccccc2C(=O)c2c(NC3CCCCC3)ccc(Nc3ccc(S(=O)(=O)O)cc3)c21`, the AC50 was 3.98 µM (active). Turning to `CN(C)C(=O)/N=N\C(=O)N(C)C`, the “activity, negative = inhibition” value is -47.9%. On the same count and under the same terms, under `N#Cc1cccc(NC(=O)N2CCCC3(CCN(C(=O)c4cnccn4)CC3)C2)c1` stands -28%. `Cn1c(=O)c(-c2ccc(Cl)cc2)nc2cnc(Nc3ccccc3)nc21`: the “activity, negative = inhibition” value was 6.65%. Same read-out and setting: for `CCC(=S)/C=C1\Sc2ccccc2N1CCCS(=O)(=O)O` the value was 31%. With `Cc1cccc(N(C)C(=S)Oc2ccc3ccccc3c2)c1`, the AC50 is 0.1 µM (active).

Take `COc1cccc(C2=NOC(C(=O)NCc3ccccc3)C2)c1` (centres undefined): the AC50 was 3.98 µM (active). The same measure, in the same setting: under `COC(=O)C1=C(C)OC(N)=C(C#N)C1c1cc(OC)ccc1OC` (centres undefined) stands 7.94 µM (active). In the case of `O=S(=O)(NCCCCCCc1ccccc1)c1cccc2c(Cl)cccc12`, the AC50 is 1 µM (active). With `Cc1ccc(C)n1N1C(=O)/C(=C\c2ccc(Cl)cc2)SC1=S`, the AC50 was 7.94 µM (active). Turning to `C=CC[C@@H]1C=C[C@H](O/N=C(\C)CCN2CCCc3nc(C)c(C)cc32)[C@H](CO)O1`, the activity, negative = inhibition was 29.1% [at 11.4 µM].

In the case of `CC1(C)Cc2c(C#N)c(SCc3ccccc3)nc(N3CCOCC3)c2CO1`, the AC50 is 8.91 µM (active). For the molecule `Cc1ccc(C(=O)C(OC(=O)CN2C(=O)c3ccccc3C2=O)c2ccccc2)cc1` (centres undefined), the AC50 is 3.55 µM (active).

As for `NC(N)=[N+]1CCc2ccccc2C1`, the “activity, negative = inhibition” value was 32%. On the same count and under the same terms, for `O=c1[nH]c(SCc2ccccc2[N+](=O)[O-])nc2nc[nH]c12` the value was 23.8% [at 11.4 µM]. In the case of `CCNc1ncc2ncc(=O)n(C3CC3)c2n1`, the “activity, negative = inhibition” value is -16.6%. On to `Clc1ccc(CN2CCCN(Cc3ccc(Cl)cc3)C2c2cc3ccccc3c3ccccc23)cc1`, for which the AC50 is 0.794 µM (active). Regarding `Cc1cnc(CNc2ccnc(-c3cccnc3)n2)cn1`, the “activity, negative = inhibition” value was -6.65%. Regarding `O=C(c1cnccn1)N1CCC2(CC1)CN(c1cccc(-c3ccccc3)c1)C2`, the “activity, negative = inhibition” value was -33.5%. In the case of `C[C@@]1(CCOCc2ccccc2)NC(=O)NC1=O`, the activity, negative = inhibition was 0.432% [at 11.4 µM]. The same measure, in the same setting: under `CCn1c(O)c(/C=N/N=C2CCCC2)c2ccc(C3=NNC(=O)CC3)cc21` stands -24.3%.

With `Cc1noc(C)c1-c1nccc(-n2ccnc2)n1`, the AC50 was 3.98 µM (active). For `COCCn1c(=O)c(-c2ccccc2)nc2cnc(Oc3ccccc3)nc21`, the “activity, negative = inhibition” value is -68.1%. On to `COC(=O)[C@H](Cc1ccccc1)NC(=O)[C@@H](C)CO`, for which the AC50 is 1.26 µM (active).

For the molecule `CC(=O)OC[C@H]1O[C@@H](O/N=C(\C)CCN2CCCc3nc(C)c(C)cc32)[C@H](OC(C)=O)[C@@H](OC(C)=O)[C@H]1OC(C)=O`, the “activity, negative = inhibition” value is -24.1% [at 11.4 µM]. On to `COc1cc(OC)c(C#N)c(S(=O)(=O)Cc2ccccc2)c1`, for which the AC50 is 1.26 µM (active). Take `N[C@@H](CC1=CS(=O)(=O)c2ccc(Cl)cc21)C(=O)O`: the “activity, negative = inhibition” value is -36.6% [at 11.4 µM]. Still for that read-out and setting: for `COc1ccc(OC)c(-c2cc(C(=O)O)c3cc4ccccc4cc3n2)c1` the value was 2.46% [at 11.4 µM]. As for `Clc1ccc(-c2nnc(-c3ccccc3)c(N3CCSCC3)n2)cc1`, the AC50 was 14.1 µM (active). `COc1ccc(S(=O)(=O)Nc2cccc(Cl)c2)cc1OC`: the AC50 was 0.631 µM (active). Take `Cc1ccc(CNC(=O)C2CC(c3ccccc3[N+](=O)[O-])=NO2)cc1` (centres undefined): the AC50 is 3.16 µM (active).

Regarding `CCCc1ncc(C[n+]2ccccc2C)c(N)n1`, the activity, negative = inhibition was 0.835% [at 25.6 µM].

As to `Cn1c(=O)c(-c2cccs2)nc2cnc(Oc3ccccc3)nc21`, the “activity, negative = inhibition” value is -28.2%. As for `O=C(NC1CCCc2ccccc21)c1ccc(=O)[nH]c1` (centres undefined), the “activity, negative = inhibition” value was -15.8%. Same read-out and setting: under `Cc1nn(C)c(C)c1CNC(=O)c1cnn2c1NC(c1ccccc1)CC2C(F)(F)F` (centres undefined) stands -29.2%. Turning to `CC(C)CN1CCC2(CC1)CCN(S(=O)(=O)c1ccccc1)CC2`, the “activity, negative = inhibition” value is -0.341%. As for `O=S(=O)(/N=C(\Sc1ccccc1)c1ccccc1)c1ccc(Cl)cc1`, the AC50 is 15.8 µM (active). For `CC(O)(CS(=O)(=O)Cc1ccc(Cl)cc1)C(=O)Nc1cccc(C(F)(F)F)c1` (centres undefined), the AC50 was 7.94 µM (active).

In the case of `Cn1cccc1C(=O)N1CCC2(CC1)CCN(c1ccccc1)CC2`, the “activity, negative = inhibition” value was -18.5%. With `COc1ccc2[nH]cc(CCNc3cc(-c4ccccc4C(F)(F)F)ncn3)c2c1`, the AC50 was 10 µM (active). Same read-out and setting: under `CCCCC1(C)OC(=O)C(=Cc2ccc(N(CC)CC)cc2)C(=O)O1` (centres undefined) stands 10 µM (active). With `COc1ccc(Oc2ncc3ncc(=O)n(CCc4ccccc4)c3n2)cc1`, the “activity, negative = inhibition” value is -24.1%. `O=C(c1csnn1)N1CCC2(CCCN(Cc3ccccc3)C2)CC1`: the “activity, negative = inhibition” value was 2.09%. Turning to `CC1=C(C(=O)Nc2ccccc2)C(c2ccco2)NC(=S)N1` (centres undefined), the AC50 is 35.5 µM (active). Same read-out and setting: under `CC(/C=N/n1c(-c2cccnc2)n[nH]c1=S)=C\c1ccccc1` stands 2.82 µM (active). Regarding `O=C(NCC1CCCO1)c1nn2c(c1Cl)NC(c1ccc(F)cc1)CC2C(F)(F)F` (centres undefined), the “activity, negative = inhibition” value is -14.1%. The same measure, in the same setting: for `C[C@@]12CCC(=O)C=C1CC[C@H]1[C@@H]2[C@@H](O)C[C@]2(C)[C@@H]1CC[C@@]2(O)C(=O)COC(=O)C1CCCC1` the value was -27.7% [at 11.4 µM].

As to `CN(C(=O)C(Cl)Cl)c1ccc(OC(=O)c2ccco2)cc1`, the activity, negative = inhibition was -12.6% [at 25.6 µM]. Consider `CC(=O)NNc1cccc(Cl)n1`, for which the “activity, negative = inhibition” value was 11.9%. As for `Nc1ccc(S(=O)(=O)NCc2nccs2)cc1`, the AC50 was 0.0794 µM (active). For the molecule `O=C1c2ccccc2NC(c2ccc(Cl)cc2Cl)N1O` (centres undefined), the AC50 was 5.62 µM (active). As to `Brc1ccc([C@H]2CN3CCSC3=N2)cc1`, the “activity, negative = inhibition” value is -26.9%. Still for that read-out and setting: for `CCCC(CCC)C(=O)NNc1cc(=O)c2c(=O)n(C)c(=O)n(C)c2[nH]1` the value was -9.79%.

In the case of `CC(=O)N(O)CCCCCNC(=O)CCC(=O)N(O)CCCCCNC(=O)CCC(=O)N(O)CCCCCN`, the AC50 result was “inactive”.

As to `C[C@@H](C(=O)O)[C@H]1C[C@]1(C)[C@H](NC(=O)OCc1ccccc1)c1ccccc1`, the AC50 was 7.94 µM (active). As to `Cc1nc2ccc3nc(NC(=O)c4ccc(S(=O)(=O)N5CCOCC5)cc4)sc3c2s1`, the “activity, negative = inhibition” value is -28.8%. For `c1ccc2c(CSCCc3ccncc3)cccc2c1`, the AC50 is 0.0794 µM (active).

For `O=C(O)[C@@H]1[C@@H]2C[C@H]3c4[nH]c5ccccc5c4CCN3C[C@@H]2CC[C@@H]1O`, the activity, negative = inhibition is -4.36% [at 25.6 µM].

Take `COc1ccc2c3c([nH]c2c1)[C@@H]1C[C@@H]2[C@@H](C[C@H](O)[C@H](OC)[C@H]2C(=O)O)CN1CC3`: the activity, negative = inhibition was -43.7% [at 25.6 µM]. Still for that read-out and setting: under `CCC(=O)N1CCc2cc(S(=O)(=O)NC(C(=O)NCc3ccc(F)cc3)C(C)C)ccc21` (centres undefined) stands -14.1%. For the molecule `CON1C(=O)C(=O)N(OC)C2CCCCC21` (centres undefined), the “activity, negative = inhibition” value was 24.9%. With `O=C1OCCC1Sc1nnc(-c2ccc(O)cc2)o1` (centres undefined), the half-maximal activity concentration (AC50) is 10 µM (active). With `N#Cc1cccc(NC(=O)N2CC[C@@]3(CCCNC3)C2)c1`, the “activity, negative = inhibition” value is -30.4%. Consider `CCC(=O)Nc1cccc(NC(=O)CSc2nnnn2Cc2ccccc2)c1`, for which the AC50 is 10 µM (active). The same measure, in the same setting: for `NCCCCCc1nnc(SCc2ccccc2Cl)o1` the value was 4.47 µM (active). With `COC(=O)[C@@H]1[C@@H]2C[C@H]3c4[nH]c5ccccc5c4CCN3C[C@@H]2CC[C@@H]1OS(=O)(=O)O`, the “activity, negative = inhibition” value is -2.78% [at 11.4 µM]. For `COc1ccc2c(c1)Cc1cc(N=[N+]([O-])c3ccc4c(c3)Cc3cc(OC)ccc3-4)ccc1-2`, the “activity, negative = inhibition” value was -35.1% [at 11.4 µM]. For the molecule `Cc1cccc(NS(=O)(=O)c2c(C)n[nH]c2C)c1`, the AC50 was 7.08 µM (active).
